Data reported in PubChem BioAssay (NCATS).
Several values for one entry are separate records, joined by “and”; a condition that tells them apart may be missing. Equal entries are not always repeated. Results filed as inconclusive are left out. Some compounds were tested as several samples or in several runs, with calls that do not always agree. Activity calls are given as the source filed them. The call rests on the fitted dose curve; in most records, active means well fitted inhibition curve with a large enough effect; inconclusive means small, poorly fitted or top-dose-only effect; inactive means flat fitted curve, though single readings scatter. Where a SMILES comes first, the peptide text is derived from it. Bridges are numbered along the chain shown (N, C = ends). [ ]: non-standard residue; d: D form. The star is where a group is joined. X1 = CCC(C)C(N)C1=NC(C(=O)*)CS1; dOrn = NCCC[C@@H](N)C(=O)O

Tests used:
HEK293 = test: Cytotoxic Profiling of Annotated Libraries Using Quantitative High-Throughput Screening (AID 1296008); conditions: Five cell lines viability, CellTiter-Glo ATP luminescence, 48-72 h; max response: active compounds read low; further: potency means the concentration at half of the fitted maximal effect; on max response: on the % scale 0 is the no-effect control and ±100 the full control effect
How it was run: (§1)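 Cells exposed to compounds for 48 or 72 hr at 37 degrees Celsius. Viability read as ATP-coupled luminescence with CellTiter-Glo after 10 min at room temperature.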

HaCat [1] = test: as above; conditions: Five cell lines viability, CellTiter-Glo ATP luminescence, 48-72 h; max response: active compounds read low
How it was run: as §1

KB-3-1 = test: as above; conditions: Five cell lines viability, CellTiter-Glo ATP luminescence, 48-72 h; max response: active compounds read low
How it was run: as §1

NIH3T3 = test: as above; conditions: Five cell lines viability, CellTiter-Glo ATP luminescence, 48-72 h; max response: active compounds read low
How it was run: as §1

HACAT [2] = test: qHTS assay to identify novel small-molecules to repurpose for Merkel cell carcinoma treatment (AID 1296009); conditions: MCC and control cell lines, CellTiter-Glo viability, 72 h; at 44.8 µM (top of the series) unless noted
How it was run: (§2)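 Cells were incubated with compound for 72 hr at 37 degree celsius before CellTiter-Glo addition. Luminescence was normalized with no-cell wells as full cytotoxicity and DMSO as baseline.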

HEK293T = test: as above; conditions: MCC and control cell lines, CellTiter-Glo viability, 72 h; series mostly up to 44.8 µM
How it was run: as §2
Further: nearly all actives have a fitted effect of over 60% in size.

CCC(C)C(N)C1=NC(C(=O)N[C@@H](CC(C)C)C(=O)N[C@H](CCC(=O)O)C(=O)N[C@H](C(=O)N[C@H]2CCCCNC(=O)[C@H](CC(N)=O)NC(=O)[C@@H](CC(=O)O)NC(=O)[C@H](Cc3cnc[nH]3)NC(=O)[C@@H](Cc3ccccc3)NC(=O)[C@H]([C@@H](C)CC)NC(=O)[C@@H](CCCN)NC2=O)[C@@H](C)CC)CS1 (stereo not given in full) (X1-L[dE]IK[dOrn]I[dF]H[dD]N; lactam 4-C)
inactive: max response (HEK293) -1.63% and -10.3% | outcome (HaCat [1]) | max response (KB-3-1) 8.49% | outcome (KB-3-1) | max response (NIH3T3) 2.78% | outcome (HACAT [2]) inactive [at 17.4 µM]

CCC(=O)NS(=O)(=O)c1ccc(-c2c(-c3ccccc3)noc2C)cc1
inactive: outcome (HEK293) | max response (HaCat [1]) -10.3% | max response (KB-3-1) -21.2% | outcome (KB-3-1) | outcome (NIH3T3) | Potency (HEK293T)

CC(C)Nc1cc(-c2c[nH]c(C(=O)N[C@H](CO)c3cccc(Cl)c3)c2)c(Cl)cn1
active: Potency (HEK293) 26.3 µM | Potency (HaCat [1]) 2.59 µM and 14.8 µM
inactive: max response (HEK293) -74.1% | max response (KB-3-1) -26.9%

CO/N=C(/C(=O)N[C@@H]1C(=O)N2C(C(=O)O)=C(CSC(=O)c3ccco3)CS[C@H]12)c1csc(N)n1
inactive: max response (HEK293) 3.45% and -9.59% | max response (HaCat [1]) 4.84% | outcome (HaCat [1]) inactive; activator | max response (NIH3T3) 0.301% and -3.25% | outcome (HACAT [2]) inactive; activator

Cc1ccc(C(=O)Nc2ccc(Oc3cc4cnn(C)c4cc3-c3cn[nH]c3)c(F)c2)c(=O)n1-c1ccc(F)cc1
active: Potency (HEK293) 5.8 µM and 3.31 µM | Potency (HaCat [1]) 16.6 µM | Potency (KB-3-1) 5.17 µM | Potency (NIH3T3) 4.11 µM

CCOc1ccc(-c2ccc(Cn3c(CC(C)(C)C(=O)O)c(SC(C)(C)C)c4cc(OCc5ccc(C)cn5)ccc43)cc2)cn1
inactive: max response (HEK293) -15.3% | outcome (HEK293) | max response (HaCat [1]) -15.9% and -11.2% | max response (KB-3-1) -5.24% | outcome (KB-3-1) | max response (NIH3T3) -6.34% | Potency (HEK293T)

O=C(Nc1cccnn1)N1CCC(=Cc2cccc(Oc3ccc(C(F)(F)F)cn3)c2)CC1
inactive: max response (HaCat [1]) -13.4% | outcome (HaCat [1]) | max response (NIH3T3) -5.09% and -8.67% | outcome (HACAT [2])
active: Potency (HEK293) 8.2 µM and 13.2 µM

COc1ncc(-c2ccc3c(Nc4cc(Oc5cc(F)cc(F)c5)cc(C(=O)O)c4)c(S(=O)(=O)NC4CC4)cnc3c2)c(OC)n1
inactive: max response (HEK293) 0.563% and -20.6% | max response (HaCat [1]) -12% and 2.17% | outcome (KB-3-1) | max response (NIH3T3) 3.25% and -1.23%

CC(C)N(C[C@H]1O[C@@H](n2cnc3c(N)ncnc32)[C@H](O)[C@@H]1O)C1CC(CCc2nc3ccc(C(C)(C)C)cc3[nH]2)C1 (stereo not given in full)
active: Potency (HEK293) 7.41 µM
inactive: max response (HaCat [1]) 3.92% | outcome (HaCat [1]) | max response (KB-3-1) 5.25% | max response (NIH3T3) -7.24% and -17.7% | outcome (HACAT [2])

Cc1onc(-c2ccccc2)c1C(=O)N[C@@H]1C(=O)N2[C@@H]1SC(C)(C)[C@@H]2C(=O)O
inactive: max response (HEK293) 3.77% and -1.97% | max response (HaCat [1]) -3.02% and -31.5% | outcome (KB-3-1) | outcome (NIH3T3)

CC1=C2C(=O)O[C@@H](c3ccoc3)[C@]2(C)CCC1
inactive: max response (HEK293) -8.51% and 3.13% | max response (HaCat [1]) 0.193% | max response (KB-3-1) 4.53% | outcome (KB-3-1) | max response (NIH3T3) 0.635% and 0.0895%

O=C(NC[C@H](O)CN1CCc2ccccc2C1)c1cc(NC2COC2)ncn1
inactive: max response (HEK293) -6.86% | max response (HaCat [1]) -0.448% | outcome (KB-3-1) | max response (NIH3T3) -2.53% | outcome (NIH3T3)

Cc1nc2c(-c3cnc(N)nc3)nc(N3CCOCC3)nc2n1C(C)C
active: Potency (HEK293) 326 nM and 23.4 nM | Potency (HaCat [1]) 2.06 µM and 132 nM | Potency (KB-3-1) 0.461 µM | Potency (NIH3T3) 1.16 µM and 234 nM

COc1c(C)c(C(=O)c2ccc(N)c(C(=O)O)c2)n2ccccc12
inactive: max response (HEK293) -16.3% | max response (HaCat [1]) -0.372% | outcome (HaCat [1]) | max response (KB-3-1) 4.57% and 7.45% | outcome (HACAT [2])

NS(=O)(=O)NCCNc1nonc1C(=Nc1ccc(F)c(Br)c1)NO
inactive: max response (HEK293) -61.6% | outcome (HEK293) | max response (HaCat [1]) -46.4% | outcome (HaCat [1]) | max response (KB-3-1) 4.58% and 8.99% | max response (NIH3T3) -8.59% and -38.3% | outcome (NIH3T3) | outcome (HACAT [2]) | Potency (HEK293T)

O=C(C1CC1)N1CC[C@@H](Cc2n[nH]c(=O)n2-c2ccc(-c3ccc4occc4c3)cc2)C1
inactive: outcome (HEK293) | max response (HaCat [1]) -2.96% | outcome (HaCat [1]) | outcome (KB-3-1) | max response (NIH3T3) -10.7% | outcome (HACAT [2]) inactive [at 17.4 µM] | Potency (HEK293T)

CN(C)c1cccc(-c2c3c(=O)n(-c4ccccc4Cl)[nH]c3cc(=O)n2C)c1
inactive: outcome (HEK293) | outcome (HaCat [1]) | max response (KB-3-1) 5.47% | max response (NIH3T3) -12.2% | outcome (NIH3T3) | outcome (HACAT [2]) | Potency (HEK293T)
active: Potency (HEK293) 5.88 µM | Potency (HaCat [1]) 14.8 µM
